# Measurements reported in PubChem BioAssay (NCI).
# The panel holds about 83,000 compounds, 20% with a hit somewhere; the sample as a whole holds those more often.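 The test compound was applied at a single concentration to cells in 96-well plates for 48 hours, and percent growth was recorded.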 A number with no mark means an inactive call. The source made the active and inactive calls. The calls were made as follows: active = growth percent below 10; inactive = the rest.
# Test system: T-47D breast
# Test: NCI-60 one-dose screen, 48 h (100 = growth as untreated, 0 = no growth, -100 = all killed)
# Details: 10 µM unless noted
row,Structure (SMILES),growth
1,CN(C)CCCc1ccc(Nc2cnn(C)c(=O)c2Cl)cc1,98.2%
2,Nc1cc2ccccc2c(=O)n1NC(=O)c1ccccc1,77.7%
3,Cn1cc(-c2cc(N)n3nc(-c4c[nH]c5ccccc45)cc3n2)c2cc(Cl)ccc21,-77.5% (active)
4,O=C(NC(=S)N1CCN(c2ncnc3c2cnn3-c2ccccc2)CC1)c1ccc(Br)cc1,73.1%
5,O=C(N/N=C/c1ccc(B(O)O)s1)c1[nH]c2ccc(Br)cc2c1-c1ccccc1,-77% (active)

# Test system: BT-549 breast
# Test: as above
# Details: 10 µM unless noted
row,Structure (SMILES),growth
1,CCCCNc1ccc2c3c(cccc13)C(=O)N(c1cccc(-c3nn(-c4ccccc4)cc3-c3nc4ccccc4s3)c1)C2=O,117%
2,COc1ccc(-c2cc(-c3cc(OC)c(OC)c(OC)c3)[nH]c(=O)c2C#N)cc1,70.5%
3,COc1cc(C2CC(c3ccc(Cl)cc3)=Nc3c(N)nc(N)nc3N2)ccc1Oc1nc(Nc2ccc(F)cc2)nc(N(C)C)n1 (stereo not drawn),62.4%
4,O=C(O)CC1S/C(=N/N=C/c2nc3ccccc3s2)NC1=O (stereo not drawn),98.2%
5,Cc1ccc(S(=O)(=O)N(CCn2ccnc2[N+](=O)[O-])CCn2ccnc2[N+](=O)[O-])cc1,119%
6,N#CCc1nnc(NC(=O)c2ccc(-n3c(=O)[nH]c4ccccc4c3=O)cc2)s1,109%
7,O=C(N/N=C/c1ccc(Br)o1)c1[nH]c2ccc(Br)cc2c1-c1ccccc1,-27.8% (active)
8,COc1ccc(N=Nc2c(N)nn3c(-c4ccc([N+](=O)[O-])cc4)ccnc23)cc1,94%
